Data: PubChem BioAssay (NCI)
This is part of a sample that, as a whole, favours compounds with a hit. Of some 79,000 tested, about 15% had one in any assay. Unmarked numbers belong to inactive results. Calls of active or inactive are those of the source. No stated cut-off is given here; in the data, active means growth inhibition above about 70%; inactive means the rest.

Experiments:
[1] = NCI Yeast Anticancer Drug Screen. Data for the rad50 strain (AID 155);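 further: 0% = growth of vehicle-only cultures of the same strain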; conditions: S. cerevisiae rad50 strain growth inhibition, stronger effect = higher value
Summary of the method: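 Cells are treated with compound, grown, and their growth is then scored against vehicle-only cultures of the same repair-deficient yeast strain.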

[2] = NCI Yeast Anticancer Drug Screen. Data for the mec2-1 strain (AID 157); conditions: S. cerevisiae mec2-1 strain, stronger effect = higher value
Summary of the method: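 Vehicle-treated cultures served as reference for growth inhibition of compound-exposed mec2-1 yeast.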

[3] = NCI Yeast Anticancer Drug Screen. Data for the sgs1 mgt1 strain (AID 161);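 further: 0% = growth of cultures given vehicle only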; conditions: S. cerevisiae sgs1 mgt1 strain, stronger effect = higher value
Summary of the method: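 Test agents were incubated with a DNA-repair-mutant yeast strain. Growth was then read and compared against vehicle-treated controls.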

[4] = NCI Yeast Anticancer Drug Screen. Data for the cln2 rad14 strain (AID 165);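 further: 0% = growth equal to vehicle treated cultures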; conditions: S. cerevisiae cln2 rad14 strain, stronger effect = higher value
Summary of the method: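 Each compound was tested on cln2 rad14 yeast. Inhibition of growth was calculated against vehicle-exposed controls.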

[5] = NCI Yeast Anticancer Drug Screen. Data for the bub3 strain (AID 167); conditions: S. cerevisiae bub3 mutant strain, stronger effect = higher value
Summary of the method: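 Part of a panel of yeast mutants defective in DNA damage repair or cell cycle regulation. Each strain is grown with compound, and inhibition is calculated relative to solvent-treated cultures.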

[6] = NCI Yeast Anticancer Drug Screen. Data for the mlh1 rad18 strain (AID 175); conditions: S. cerevisiae mlh1 rad18 strain growth inhibition, stronger effect = higher value
Summary of the method: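 Vehicle-treated cultures served as the reference for growth inhibition in a yeast strain carrying DNA damage repair alterations exposed to each compound.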

[7] = at 5.0 µM (retest, dose inferred, filed as 0.5)
[8] = at 50.0 µM (retest, dose inferred, filed as 5.0)

Structure (SMILES)	growth inhibition [1, 7]	growth inhibition [1, 8]	growth inhibition ([1]; at 50.0 µM)	growth inhibition [2, 7]	growth inhibition [2, 8]	growth inhibition ([2]; at 50.0 µM)	growth inhibition [3, 7]	growth inhibition [3, 8]	growth inhibition ([3]; at 50.0 µM)	growth inhibition [4, 7]	growth inhibition [4, 8]	growth inhibition ([4]; at 50.0 µM)	growth inhibition [5, 7]	growth inhibition [5, 8]	growth inhibition ([5]; at 50.0 µM)	growth inhibition [6, 7]	growth inhibition [6, 8]	growth inhibition ([6]; at 50.0 µM)
N=C(N)c1ccc(Oc2ccc(Oc3ccc(C(=N)N)cc3)cc2)cc1	43%	69%	70.8% (active)	39%	68%	83.8% (active)	59%	89% (active)	81.2% (active)	50%	80% (active)	64.6%	53%	79% (active)	65.7%	57%	90% (active)	81.5% (active)
O=C(c1c(F)c(F)c(F)c(F)c1F)n1c(=S)n(C(=O)c2c(F)c(F)c(F)c(F)c2F)c2ccccc21	11%	96% (active)	42%	19%	90% (active)	71.4% (active)	14%	93% (active)	62.3%	-2%	53%	8.45%	2%	91% (active)	49.1%	29%	95% (active)	86.1% (active)
CC(=O)N(C)c1cc(NCc2ccccc2)ccc1OCc1ccccc1	1%	96% (active)	98.1% (active)	12%	95% (active)	97.8% (active)	2%	96% (active)	97.7% (active)	-60%	24%	79.8% (active)	-7%	-65%	95.7% (active)	-1%	96% (active)	98.3% (active)
O=C(NN1C(=O)C(Cl)C1c1ccc(O)cc1)c1ccccc1O (configuration not stated)	-4%	78% (active)	79.5% (active)	13%	79% (active)	61%	0%	72% (active)	69.9%	13%	63%	44%	11%	90% (active)	71.1% (active)	20%	91% (active)	67.7%
CC1=NC(C)C(C)S1 (configuration not stated)	-1%	3%	9.45%	0%	0%	5.5%	-1%	1%	-2.5%	4%	0%	16.1%	3%	3%	55.9%	2%	4%	12.7%
CCCCC1C(=S)N(c2ccccc2)N(c2ccccc2)C1=S	0%	-2%	24.1%	2%	-13%	40.9%	5%	-14%	82.8% (active)	0%	-10%	8.6%	3%	-6%	37%	-7%	3%	60.4%
CC(=O)OC1C(OC(C)=O)C2C(C)CC3OC(=O)C(C)C3CC2(C)C1OC(C)=O (configuration not stated)	-7%	71% (active)	78.2% (active)	2%	82% (active)	77.2% (active)	-6%	69%	73.6% (active)	34%	46%	32.4%	9%	80% (active)	67%	-18%	81% (active)	72.7% (active)
CNc1c(C(=O)Nc2ccccc2)c(=O)n(C)c(=O)n1C	99% (active)	99% (active)	62.9%	100% (active)	99% (active)	81% (active)	99% (active)	99% (active)	32.8%	99% (active)	99% (active)	2.3%	99% (active)	99% (active)	90.8% (active)	99% (active)	99% (active)	74.5% (active)
CSC(=Nc1ccc(Cl)cc1)N1CC=Cc2ccccc21	2%	-1%	-1.85%	-13%	12%	5.85%	-15%	23%	43.4%	9%	-4%	42.8%	49%	82% (active)	81.8% (active)	0%	-1%	12.3%
O=C1OS(=O)(=O)c2cc3c(cc21)C1C(C2C3C3(Cl)C(Cl)=C(Cl)C2(Cl)C3(Cl)Cl)C2(Cl)C(Cl)=C(Cl)C1(Cl)C2(Cl)Cl (configuration not stated)	-18%	58%	83.9% (active)	48%	72% (active)	71.8% (active)	55%	80% (active)	86.6% (active)	8%	77% (active)	60.9%	3%	81% (active)	74% (active)	63%	91% (active)	73.8% (active)
C=CCOC(=O)C#CCCCC	-3%	1%	-5.25%	3%	2%	19.6%	-2%	2%	15.7%	-5%	5%	87.8% (active)	-1%	11%	-12.8%	-1%	6%	-12.3%
CC(C)c1c(P(=O)(c2ccccc2)c2ccccc2)n(C)c2ccccc12	36%	99% (active)	83.4% (active)	-34%	98% (active)	89.5% (active)	-30%	89% (active)	77.8% (active)	-4%	98% (active)	85.5% (active)	-25%	99% (active)	84.7% (active)	-27%	96% (active)	79.6% (active)
C=C1C(=O)C23C(O)C1CC[C@H]2C12CCCC(C)(COC(C)=O)[C@H]1[C@H](O)[C@]3(O)OC2 (some centres not stated)	28%	94% (active)	90.4% (active)	26%	97% (active)	92.2% (active)	83% (active)	97% (active)	92.2% (active)	77% (active)	96% (active)	89.2% (active)	22%	96% (active)	90% (active)	43%	95% (active)	89.2% (active)
O=C1/C(=C/c2ccc(Cl)cc2)CCC/C1=C\c1ccc(O)c(CN2CCCCC2)c1	31%	52%	2.4%	2%	17%	1.75%	7%	20%	69%	7%	24%	51.9%	-48%	17%	72.3% (active)	16%	20%	90.6% (active)
Oc1ccc(Br)cc1-c1nc2cc(Cl)c(Cl)cc2nc1-c1cc(Br)ccc1O	48%	80% (active)	81.2% (active)	46%	85% (active)	86.3% (active)	44%	88% (active)	88.6% (active)	47%	91% (active)	86.1% (active)	45%	86% (active)	81.7% (active)	48%	90% (active)	80.7% (active)
CC1(C)CC[C@]2(C(=O)O)[C@H](O)C[C@]3(C)C(=CC[C@@H]4[C@@]5(C)CC[C@H](OC6OCC(O)C(O)C6OC6OCC(O)C(O)C6OC6OCC(O)C(O)C6O)C(C)(C)[C@@H]5CC[C@]43C)[C@@H]2C1 (some centres not stated)	5%	7%	51.9%	12%	54%	57.1%	8%	33%	-13.4%	14%	100% (active)	54%	14%	100% (active)	48.8%	5%	53%	52%
CC1c2cc(c3c(c2O)CN([C@@H](C)C2CCCCC2)CO3)C(C)c2cc(c3c(c2O)CN([C@@H](C)C2CCCCC2)CO3)C(C)c2cc(c3c(c2O)CN([C@@H](C)C2CCCCC2)CO3)C(C)c2cc1c1c(c2O)CN([C@@H](C)C2CCCCC2)CO1 (some centres not stated)	-3%	-5%	36.6%	-1%	-28%	2.9%	-3%	-10%	42.9%	-2%	-44%	30.8%	-1%	-13%	69.2%	-6%	-16%	47.3%
O=[N+]([O-])C(/C=C(\Cl)n1nnc2ccccc21)=C(/Cl)n1nnc2ccccc21	25%	36%	-1.95%	17%	18%	-3.7%	13%	26%	25.2%	11%	11%	13.4%	27%	27%	14.4%	22%	35%	17.3%
COCCOC1=C(Cl)C(=O)c2c(O)ccc(O)c2C1=O	97% (active)	98% (active)	90.5% (active)	99% (active)	98% (active)	90.7% (active)	94% (active)	99% (active)	92.4% (active)	69%	99% (active)	90.5% (active)	100% (active)	99% (active)	90.3% (active)	99% (active)	98% (active)	89.2% (active)
